Screening results as filed in PubChem.
This is a sample that favours compounds with a hit; in the whole collection about 2.3% have one here.
Pol iota inh: blocks human DNA polymerase iota activity; AID 588590; Pol iota fluorescent replication assay, 10 min; 390,000 compounds, 1% hits; Potency, µM (series often up to 115 µM), actives largely listed as inhibitors
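Pol iota at 10 nM preincubated 15 min with compounds at room temperature; reaction started with fluorescent substrate, 50 nM final. Fluorescence read kinetically at 0 and 10 min; buffer-only wells as negative control.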
WRN inhibitor: blocks human WRN helicase. Q14191. WRN helicase unwinding, fluorescent forked duplex, kinetic. Potency, µM (doses to about 114 µM), most hits filed as inhibitors. 360,000 compounds, 0.46% hits; note: nearly all actives have a fitted effect of over 55% in size
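Kinetic fluorescence helicase assay: unwinding of a quenched forked DNA duplex (100 nM final) with 2 mM ATP final raises red fluorescence (525/598 nm). Compounds sat 15 min at room temperature with 20 nM WRN beforehand.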
POLB inh: DNA polymerase beta (human) inhibition | P06746 | Potency, µM (top dose mostly 114 µM), hits mostly inhibitors | Pol beta primer extension/strand displacement, fluorescence kinetic | 340,000 compounds, 1.3% hits
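Reaction started by 50 nM substrate onto compound-treated Pol beta (10 nM, 15 min preincubation, room temperature); plates read at 0 min and 10 min. Normalized concentration-effect data fitted by four-parameter Hill equation.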
Pol eta inh: blocks human DNA polymerase eta activity; Q9Y253; 390,000 compounds, 1.2% hits; recombinant Pol eta, fluorescent DNA replication assay; Potency, µM (titrated, usually from 114 µM), usual class: inhibitors; AID 588591
Target sequence (Q9Y253 whole entry, looked up): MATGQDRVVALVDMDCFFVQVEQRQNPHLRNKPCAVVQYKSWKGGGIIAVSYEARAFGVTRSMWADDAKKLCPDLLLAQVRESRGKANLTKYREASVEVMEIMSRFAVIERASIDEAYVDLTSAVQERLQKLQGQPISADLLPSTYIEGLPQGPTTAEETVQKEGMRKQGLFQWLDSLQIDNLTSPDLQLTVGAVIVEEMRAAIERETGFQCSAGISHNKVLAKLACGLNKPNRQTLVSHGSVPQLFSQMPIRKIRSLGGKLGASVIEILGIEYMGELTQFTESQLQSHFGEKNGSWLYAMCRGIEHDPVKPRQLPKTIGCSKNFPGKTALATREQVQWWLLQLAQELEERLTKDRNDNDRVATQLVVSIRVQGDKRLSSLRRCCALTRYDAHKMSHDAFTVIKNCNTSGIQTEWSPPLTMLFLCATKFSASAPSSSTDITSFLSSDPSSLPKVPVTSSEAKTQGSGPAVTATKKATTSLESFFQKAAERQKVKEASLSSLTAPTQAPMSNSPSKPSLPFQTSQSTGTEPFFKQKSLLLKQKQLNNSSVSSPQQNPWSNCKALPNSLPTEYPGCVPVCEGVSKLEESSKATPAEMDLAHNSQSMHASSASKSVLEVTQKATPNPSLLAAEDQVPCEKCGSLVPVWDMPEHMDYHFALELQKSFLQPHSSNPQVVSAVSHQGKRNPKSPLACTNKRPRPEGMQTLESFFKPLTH
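Pol eta at 10 nM preincubated with compounds 15 min at room temperature; reaction started with fluorescent substrate (50 nM final) and read kinetically at 0 and 10 min.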
POLK inh: inhibitors of human DNA polymerase kappa; Q9UBT6; purified Pol kappa, fluorescent DNA synthesis assay, 10 min; Potency, µM (highest dose often 107 µM), most hits filed as inhibitors; 400,000 compounds, 0.53% hits
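Fluorescent qHTS in 1536-well format: enzyme (10 nM) and compound sat 15 min at room temperature before 50 nM substrate (final) was added. Signal taken at 0 and 10 min; no-enzyme buffer wells were negative controls.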
Hits are given with their value; n = inactive; u = inconclusive; x = no result given; [ ] = another dose, or the depositor's remark. Calls come from the whole dose curve; as a rule, active = well fitted curve in the direction sought with a large enough effect; inconclusive = small, poorly fitted or top-dose-only effect, or another doubt; inactive = no such curve, though single readings can be large; an effect the other way counts as inactive or inconclusive.

SMILES | Pol iota inh | WRN inhibitor | POLB inh | Pol eta inh | POLK inh
CCN(CC)c1ccc(/C=C2\C(=O)NC(=O)N(CC3CCCO3)C2=O)cc1 (stereo unspecified) | n | n | n | n | n
COc1ccc(N2C(=O)NC(=O)/C(=C\c3cn(CC(=O)N4CCOCC4)c4ccccc34)C2=O)c(OC)c1 | 12.6µM | n | n | n | n
CN(C)C1C(=O)C(C(N)=O)=C(O)[C@@]2(O)C(=O)C3=C(O)c4c(O)cccc4[C@](C)(O)C3C(O)C12 (stereo partly specified) | x | x | x | x | 2.82µM
CCOc1cc(/C=C2/C(=O)NC(=O)N(c3ccc(CC)cc3)C2=O)ccc1OC(=O)c1cccs1 | n | 50.1µM | n | 44.7µM | n
O=C1NC(=O)N(c2ccccc2)C(=O)/C1=C/c1coc2ccc(O)cc2c1=O | 22.4µM | u | n | u | u
CC1=NNC(=O)C1Br (stereo unspecified) | 28.2µM | 28.2µM | x | n | n
O=C(Nc1cccc(C(=O)Nc2cc(C(=O)Nc3ccc([S+](=O)([O-])[O-])c4cc([S+](=O)([O-])[O-])cc(SOOO)c34)ccc2F)c1)Nc1cccc(C(=O)Nc2cc(C(=O)Nc3ccc([S+](=O)([O-])[O-])c4cc([S+](=O)([O-])[O-])cc([S+](=O)([O-])[O-])c34)ccc2F)c1 | x | x | x | x | 0.0597µM
Cc1ccc(/C=C2/C(=O)NC(=O)N(CCc3ccc(F)cc3)C2=O)o1 | u | 50.1µM | n | u | n
CCc1ccc(N2C(=O)NC(=O)/C(=C/c3cccn3CCOc3ccc(C)cc3)C2=O)cc1 | u | n | n | u | n
CC(=O)Nc1ccc(Cc2nc3ccccc3[nH]2)cc1 | n | n | n | n | n
Cc1cc(/C=C2\C(=O)NC(=O)N(Cc3ccccc3)C2=O)c(C)n1C1CC1 | u | n | u | n | n
CN(C)[C@@H]1C(=O)C(C(N)=O)=C(O)[C@@]2(O)C(=O)C3=C(O)c4c(O)cccc4[C@@](C)(O)C3C[C@@H]12 (stereo partly specified) | u | n | x | n | 79.4µM
C=CCN1CCC23c4c5ccc(O)c4OC2/C(=N/N=C2\CCC4(O)C6Cc7ccc(O)c8c7C4(CCN6CC=C)C2O8)CCC3(O)C1C5 (stereo unspecified) | x | x | x | x | n[19.4 µM]
O=c1[nH]c(=S)n(-c2ccccc2)c(O)c1/C=N/N1CCCCC1c1cccnc1 (stereo unspecified) | u | 79.4µM | u | n | n
Cc1ccc(N2C(=O)/C(=C/N3CCN(C(=O)c4ccco4)CC3)C(=O)NC2=S)cc1C | 17.8µM | u | n | n | n
Cc1ccc(-c2nc(S(=O)(=O)c3ccc(C)cc3)c(SCC(=O)Nc3ccc(F)cc3)o2)cc1 | n | x | u | n | n
Oc1ccccc1O | 79.4µM | n[11.6 µM] | 39.8µM | u | 50.1µM
COc1ccc(CC2NC[C@H](O)[C@H]2OC(C)=O)cc1 (stereo partly specified) | x | x | x | x | n
O=c1[nH]c(=O)n(Cc2ccco2)c(O)c1C=NC1CC1 | n | n | n | n | n
CCN(CC)C(=O)c1c(C)[nH]c(=S)c(C#N)c1-c1ccco1 | n | 50.1µM | n | n | n
O=c1c(O)c(-c2ccc(O)c(O)c2)oc2c(O)c(O)cc(O)c12 | x | x | x | x | 1.12µM
CN(C)C1C(=O)C(C(N)=O)C(=O)C2(O)C(=O)C3C(=O)c4c(O)cccc4C(C)(O)C3C(O)C12 (stereo unspecified) | x | x | x | x | 2.82µM
O=c1[nH]c(=O)n([C@H]2C[C@H](O)[C@@H](CO)O2)cc1/C=C/Br | u | x | n | n | n[19.4 µM]
CN(C)c1ccc(/C=C2\C(=O)NC(=O)N(CCc3ccc(F)cc3)C2=O)cc1 | u | u | n | n | n
O=C(Cn1ncc2c3ccccc3n(Cc3cccc(Cl)c3)c2c1=O)N1CCC2(CC1)OCCO2 | u | n | 17.8µM | u | n
COCCNC(=O)Cn1cc(/C=C2\C(=O)NC(=O)N(c3ccccc3F)C2=O)c2ccccc21 | 20µM | n | n | n | n
CC(C)c1ccc(N2C(=O)NC(=O)/C(=C\c3cnc(-c4ccccc4)nc3)C2=O)cc1 | n | u | n | n | n
NCC(CC(=O)O)C1CCCCC1 (stereo unspecified) | 100µM | n | n | n | n
O=C1NC(=O)N(CCc2ccc(F)cc2)C(=O)/C1=C/c1cccs1 | 22.4µM | 31.6µM | u | n | n
